{"source": "PubChem BioAssay (EPA / NIEHS)", "key": {"[1]": {"molecular_target": "human Ephrin type-A Receptor 2 (EphA2), EPHA2 (gene 1969) (UniProt P29317)", "sequence (P29317 whole entry, looked up)": "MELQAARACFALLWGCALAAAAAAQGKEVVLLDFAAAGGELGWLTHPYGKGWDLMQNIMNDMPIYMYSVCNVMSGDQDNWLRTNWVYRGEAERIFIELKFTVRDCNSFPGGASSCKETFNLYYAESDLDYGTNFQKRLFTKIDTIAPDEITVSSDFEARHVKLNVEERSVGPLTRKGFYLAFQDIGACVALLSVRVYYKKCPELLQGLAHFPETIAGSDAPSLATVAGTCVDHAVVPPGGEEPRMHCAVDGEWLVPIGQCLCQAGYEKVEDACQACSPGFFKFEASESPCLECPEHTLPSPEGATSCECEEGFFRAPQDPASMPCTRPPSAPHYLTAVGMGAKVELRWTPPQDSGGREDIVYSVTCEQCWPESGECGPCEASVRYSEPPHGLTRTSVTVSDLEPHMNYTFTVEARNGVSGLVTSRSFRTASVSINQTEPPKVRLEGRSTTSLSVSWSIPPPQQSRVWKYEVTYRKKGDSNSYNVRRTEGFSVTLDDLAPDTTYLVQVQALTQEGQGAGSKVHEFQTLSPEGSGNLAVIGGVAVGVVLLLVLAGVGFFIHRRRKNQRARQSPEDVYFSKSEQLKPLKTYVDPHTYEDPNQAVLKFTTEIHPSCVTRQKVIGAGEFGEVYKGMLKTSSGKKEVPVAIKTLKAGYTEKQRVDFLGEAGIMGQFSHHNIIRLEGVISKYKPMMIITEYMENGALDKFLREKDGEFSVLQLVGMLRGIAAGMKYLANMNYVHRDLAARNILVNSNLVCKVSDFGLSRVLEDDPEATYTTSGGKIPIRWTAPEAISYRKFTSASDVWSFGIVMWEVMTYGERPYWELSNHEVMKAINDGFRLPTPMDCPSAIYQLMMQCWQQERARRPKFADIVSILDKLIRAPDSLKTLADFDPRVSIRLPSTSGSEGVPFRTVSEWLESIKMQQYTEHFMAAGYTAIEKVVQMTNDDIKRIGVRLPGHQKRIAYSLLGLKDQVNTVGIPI", "assay": "NVS_ENZ_hEphA2: NovaScreen (NVS) Enzymatic Assay for human Ephrin type-A Receptor 2 (EphA2) (AID 2283155)", "in_short": "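Enzyme activity of recombinant EphA2 read by fluorescence after mobility-shift separation, 1 h after dosing. Chemicals first tested at 25 uM (duplicate); those passing threshold run as concentration series, top 50 uM, single replicate, relative to DMSO.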"}, "[2]": {"molecular_target": "human Fibroblast Growth Factor Receptor 1 (FGFR1), FGFR1 (gene 2260) (UniProt P11362)", "sequence (P11362 whole entry, looked up)": "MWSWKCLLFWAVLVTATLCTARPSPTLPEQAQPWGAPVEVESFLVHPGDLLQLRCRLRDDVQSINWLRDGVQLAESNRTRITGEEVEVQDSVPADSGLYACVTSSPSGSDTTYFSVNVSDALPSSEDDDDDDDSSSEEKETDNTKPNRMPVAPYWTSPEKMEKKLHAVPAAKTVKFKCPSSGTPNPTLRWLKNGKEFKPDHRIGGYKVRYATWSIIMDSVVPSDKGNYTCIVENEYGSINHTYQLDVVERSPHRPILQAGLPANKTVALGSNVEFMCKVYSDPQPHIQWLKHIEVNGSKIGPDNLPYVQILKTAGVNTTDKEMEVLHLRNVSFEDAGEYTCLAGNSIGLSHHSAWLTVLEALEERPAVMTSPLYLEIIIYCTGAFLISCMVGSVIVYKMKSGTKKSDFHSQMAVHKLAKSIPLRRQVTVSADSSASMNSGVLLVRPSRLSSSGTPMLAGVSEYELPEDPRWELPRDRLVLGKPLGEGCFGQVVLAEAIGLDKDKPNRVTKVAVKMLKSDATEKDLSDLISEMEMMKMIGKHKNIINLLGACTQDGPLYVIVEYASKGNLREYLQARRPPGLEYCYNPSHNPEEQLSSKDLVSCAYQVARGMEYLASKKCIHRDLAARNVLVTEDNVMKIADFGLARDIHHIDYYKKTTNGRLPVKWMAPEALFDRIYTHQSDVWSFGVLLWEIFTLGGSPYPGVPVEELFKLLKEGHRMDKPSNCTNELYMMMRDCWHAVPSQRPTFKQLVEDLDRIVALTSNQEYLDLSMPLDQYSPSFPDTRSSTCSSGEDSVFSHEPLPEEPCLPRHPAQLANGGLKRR", "assay": "NVS_ENZ_hFGFR1: NovaScreen (NVS) Enzymatic Assay for human Fibroblast Growth Factor Receptor 1 (FGFR1) (AID 2283159)", "in_short": "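Cell-free recombinant kinase with fluorescent substrate, product separated by electrophoretic mobility shift; read 1 hour after dosing, loss of signal relative to DMSO. Initial screen in duplicate at 25 uM, actives followed in concentration series.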"}, "[3]": {"molecular_target": "human Raf-1 Proto-Oncogene, serine/threonine Kinase (RAF1), RAF1 (gene 5894) (UniProt P04049)", "sequence (P04049 whole entry, looked up)": "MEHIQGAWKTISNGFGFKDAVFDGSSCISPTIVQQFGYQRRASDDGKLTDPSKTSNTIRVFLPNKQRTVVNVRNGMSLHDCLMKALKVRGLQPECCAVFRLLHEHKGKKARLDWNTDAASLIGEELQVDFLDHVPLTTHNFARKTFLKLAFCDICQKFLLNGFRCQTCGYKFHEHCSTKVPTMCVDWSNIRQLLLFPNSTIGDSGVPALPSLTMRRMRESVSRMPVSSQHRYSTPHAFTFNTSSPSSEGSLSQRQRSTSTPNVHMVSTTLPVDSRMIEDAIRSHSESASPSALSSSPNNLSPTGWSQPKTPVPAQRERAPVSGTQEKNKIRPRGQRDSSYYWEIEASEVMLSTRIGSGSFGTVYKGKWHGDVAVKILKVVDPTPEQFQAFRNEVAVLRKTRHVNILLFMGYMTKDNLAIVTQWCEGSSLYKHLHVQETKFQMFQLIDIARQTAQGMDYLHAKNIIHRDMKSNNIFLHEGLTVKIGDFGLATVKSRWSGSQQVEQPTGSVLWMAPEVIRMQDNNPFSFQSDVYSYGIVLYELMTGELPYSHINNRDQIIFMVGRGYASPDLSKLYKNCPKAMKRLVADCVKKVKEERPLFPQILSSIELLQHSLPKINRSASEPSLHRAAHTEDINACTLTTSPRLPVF", "assay": "NVS_ENZ_hRAF1: NovaScreen (NVS) Enzymatic Assay for human Raf-1 Proto-Oncogene, serine/threonine Kinase (RAF1) (AID 2283216)", "in_short": "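Single-point screening at 25 uM (duplicate), followed by singleton concentration-response to 50 uM maximum for chemicals exceeding threshold. Enzyme activity from fluorescent substrate-product mobility-shift separation after 1 h, relative to DMSO.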"}, "[4]": {"molecular_target": "Norway rat Vesicular Monoamine Transporter (VMAT2), neurotransmitter transporter, Slc18a2 (gene 25549) (UniProt Q01827)", "sequence (Q01827 whole entry, looked up)": "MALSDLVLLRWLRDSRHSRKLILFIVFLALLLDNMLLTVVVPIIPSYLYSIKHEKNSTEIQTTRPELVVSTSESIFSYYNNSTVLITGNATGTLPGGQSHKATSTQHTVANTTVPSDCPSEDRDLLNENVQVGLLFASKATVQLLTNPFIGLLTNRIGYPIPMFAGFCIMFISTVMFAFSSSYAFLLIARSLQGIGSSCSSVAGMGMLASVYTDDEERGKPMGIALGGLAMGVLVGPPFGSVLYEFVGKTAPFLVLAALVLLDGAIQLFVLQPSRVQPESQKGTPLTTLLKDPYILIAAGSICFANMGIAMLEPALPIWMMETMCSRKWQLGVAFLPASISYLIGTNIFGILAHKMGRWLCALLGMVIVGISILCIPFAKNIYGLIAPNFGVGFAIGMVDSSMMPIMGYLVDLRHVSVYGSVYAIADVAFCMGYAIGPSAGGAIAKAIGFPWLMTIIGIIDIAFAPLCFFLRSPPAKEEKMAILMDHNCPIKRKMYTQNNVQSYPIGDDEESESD", "assay": "NVS_TR_rVMAT2: NovaScreen (NVS) Transporter Assay for Norway rat Vesicular Monoamine Transporter (VMAT2), neurotransmitter transporter (AID 2283376);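 further: actives lower the bound radioligand signal below the DMSO level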", "in_short": "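Using rat forebrain membranes, specific radioligand binding to VMAT2 was measured by filtration and scintillation counting after 1 hour. Chemicals screened at 25 uM in duplicate, actives retested in concentration series, DMSO baseline.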"}, "[5]": {"molecular_target": "human Caspase 2 (CASP2), CASP2 (gene 835) (UniProt P42575)", "assay": "NVS_ENZ_hCASP2: NovaScreen (NVS) Enzymatic Assay for human Caspase 2 (CASP2) (AID 2283135)", "in_short": "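Single-point duplicate testing at 25 uM preceded concentration series topping at 50 uM. Activity of the recombinant E. coli-derived protease was followed by fluorescent substrate cleavage 1 h post-dosing, relative to DMSO.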"}, "[6]": {"molecular_target": "Voltage-dependent N-type calcium channel subunit alpha-1B (Rattus norvegicus) (UniProt Q02294)", "assay": "NVS_IC_rCaChN: NovaScreen (NVS) Ion Channel Assay for rat Calcium Channel, Type N (CaChN) (AID 2283317)"}, "[7]": {"molecular_target": "Protein deacetylase HDAC6 (Homo sapiens) (UniProt Q9UBN7)", "assay": "NVS_ENZ_hHDAC6: NovaScreen (NVS) Enzymatic Assay for human Histone Deacetylase 6 (HDAC6) (AID 2283164)", "in_short": "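Concentration-response runs up to 50 uM followed a duplicate 25 uM single-point screen. Deacetylase activity of recombinant human HDAC6 read by fluorescence after 1 h, with mobility-shift separation of substrate and product; DMSO as baseline.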"}, "[8]": {"molecular_target": "human p21 Activated Kinase 4 (PAK4), PAK4 (gene 10298) (UniProt O96013)", "sequence (O96013 whole entry, looked up)": "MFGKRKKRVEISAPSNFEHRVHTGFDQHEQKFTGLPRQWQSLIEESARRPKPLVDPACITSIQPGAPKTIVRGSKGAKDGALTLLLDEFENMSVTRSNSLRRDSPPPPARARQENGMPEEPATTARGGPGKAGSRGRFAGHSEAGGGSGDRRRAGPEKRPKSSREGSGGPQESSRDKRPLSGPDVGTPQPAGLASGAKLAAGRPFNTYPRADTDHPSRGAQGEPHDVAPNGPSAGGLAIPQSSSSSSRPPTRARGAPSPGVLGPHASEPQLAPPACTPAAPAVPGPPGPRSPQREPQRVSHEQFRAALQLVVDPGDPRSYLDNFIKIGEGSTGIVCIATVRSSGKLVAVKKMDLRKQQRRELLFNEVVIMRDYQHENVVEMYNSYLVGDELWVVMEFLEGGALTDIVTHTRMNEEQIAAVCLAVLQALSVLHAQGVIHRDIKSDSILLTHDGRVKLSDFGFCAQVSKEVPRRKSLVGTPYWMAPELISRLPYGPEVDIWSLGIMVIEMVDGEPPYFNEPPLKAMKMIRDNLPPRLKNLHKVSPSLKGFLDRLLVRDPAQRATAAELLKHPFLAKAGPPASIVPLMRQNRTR", "assay": "NVS_ENZ_hPAK4: NovaScreen (NVS) Enzymatic Assay for human p21 Activated Kinase 4 (PAK4) (AID 2283189)", "in_short": "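Extracted PAK4 enzyme activity read by fluorescence with mobility-shift separation 1 h after chemical addition. Duplicate single-concentration screen at 25 uM, DMSO as negative control.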"}, "[9]": {"molecular_target": "rat Monoamine Oxidase, MAO-B, Peripheral (MAOBP), Maob (gene 25750) (UniProt P19643)", "assay": "NVS_ENZ_rMAOBP: NovaScreen (NVS) Enzymatic Assay for rat Monoamine Oxidase, MAO-B, Peripheral (MAOBP) (AID 2283242)"}, "[10]": {"molecular_target": "human Neonicotinoid receptor (NNR), CHRNA2 (gene 1135) (UniProt Q15822)", "assay": "NVS_LGIC_hNNR_NBungSens: NovaScreen (NVS) Ligand-Gated Ion Channel Assay for human Neonicotinoid receptor (NNR) (AID 2283313)", "in_short": "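Compounds first screened in duplicate at 25 uM, then actives re-tested in single-replicate dose series up to 50 uM. Binding measured as displacement of specific radioligand from neuroblastoma membrane receptors after 2 h, scintillation read on filters.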"}, "[11]": {"molecular_target": "human Aurora Kinase A - serine/threonine-protein Kinase 6 (AurA), AURKA (gene 6790) (UniProt O14965)", "assay": "NVS_ENZ_hAurA: NovaScreen (NVS) Enzymatic Assay for human Aurora Kinase A - serine/threonine-protein Kinase 6 (AurA) (AID 2283142)", "in_short": "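Recombinant human AurA activity read by fluorescence after mobility-shift separation of product from substrate; 1 hour incubation. Chemicals first run in duplicate at 25 uM, then concentration series to 50 uM if over threshold; fitted relative to DMSO.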"}, "[12]": {"molecular_target": "human Mitogen-Activated Protein Kinase 1 (MAPK 1), MAPK1 (gene 5594) (UniProt P28482)", "sequence (P28482 whole entry, looked up)": "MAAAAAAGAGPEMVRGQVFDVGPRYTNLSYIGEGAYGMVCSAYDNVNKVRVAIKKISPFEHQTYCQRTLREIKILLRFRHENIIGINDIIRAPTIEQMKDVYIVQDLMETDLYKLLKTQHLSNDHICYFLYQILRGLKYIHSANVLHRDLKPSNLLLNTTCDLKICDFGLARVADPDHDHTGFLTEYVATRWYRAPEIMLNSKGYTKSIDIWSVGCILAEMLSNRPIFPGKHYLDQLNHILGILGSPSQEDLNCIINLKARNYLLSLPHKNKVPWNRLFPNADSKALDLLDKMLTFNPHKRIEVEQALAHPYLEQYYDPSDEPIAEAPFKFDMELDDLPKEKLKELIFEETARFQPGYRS", "assay": "NVS_ENZ_hMAPK1: NovaScreen (NVS) Enzymatic Assay for human Mitogen-Activated Protein Kinase 1 (MAPK 1) (AID 2283175)", "in_short": "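Cell-free recombinant human MAPK1 enzymatic assay, fluorescence/electrophoretic mobility shift read at 1 h; loss of signal vs DMSO. Primary screen in duplicate at 25 uM; actives (e.g. ≥30% inhibition) run as concentration-response up to 50 uM.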"}, "PPP2CA (gene 5515)": {"molecular_target": "PPP2CA (gene 5515) (UniProt P67775)", "assay": "NVS_ENZ_hPPP2CA: NovaScreen (NVS) Enzymatic Assay for human Protein Phosphatase 2 Aatalytic subunit Alpha (PPP2CA) (AID 2283199)", "in_short": "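Cell-free phosphatase activity: fluorescent substrate turnover by recombinant human enzyme, resolved by mobility shift at 1.33 h. Compounds passing the 25 uM duplicate primary screen were rerun in singleton series with a 50 uM top concentration.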"}, "[13]": {"molecular_target": "human Phosphatase and Tensin Homolog (PTEN), PTEN (gene 5728) (UniProt P60484)", "assay": "NVS_ENZ_hPTEN: NovaScreen (NVS) Enzymatic Assay for human Phosphatase and Tensin Homolog (PTEN) (AID 2283203)", "in_short": "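Loss of fluorescent product signal after mobility-shift separation reports PTEN activity, recombinant human enzyme, 1 h after compound addition. Single 25 uM duplicate screen, then concentration-response on actives; DMSO baseline.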"}, "[14]": {"molecular_target": "human Tyrosine Protein Kinase Receptor Tie-2 (Tie2), TEK (gene 7010) (UniProt Q02763)", "sequence (Q02763 whole entry, looked up)": "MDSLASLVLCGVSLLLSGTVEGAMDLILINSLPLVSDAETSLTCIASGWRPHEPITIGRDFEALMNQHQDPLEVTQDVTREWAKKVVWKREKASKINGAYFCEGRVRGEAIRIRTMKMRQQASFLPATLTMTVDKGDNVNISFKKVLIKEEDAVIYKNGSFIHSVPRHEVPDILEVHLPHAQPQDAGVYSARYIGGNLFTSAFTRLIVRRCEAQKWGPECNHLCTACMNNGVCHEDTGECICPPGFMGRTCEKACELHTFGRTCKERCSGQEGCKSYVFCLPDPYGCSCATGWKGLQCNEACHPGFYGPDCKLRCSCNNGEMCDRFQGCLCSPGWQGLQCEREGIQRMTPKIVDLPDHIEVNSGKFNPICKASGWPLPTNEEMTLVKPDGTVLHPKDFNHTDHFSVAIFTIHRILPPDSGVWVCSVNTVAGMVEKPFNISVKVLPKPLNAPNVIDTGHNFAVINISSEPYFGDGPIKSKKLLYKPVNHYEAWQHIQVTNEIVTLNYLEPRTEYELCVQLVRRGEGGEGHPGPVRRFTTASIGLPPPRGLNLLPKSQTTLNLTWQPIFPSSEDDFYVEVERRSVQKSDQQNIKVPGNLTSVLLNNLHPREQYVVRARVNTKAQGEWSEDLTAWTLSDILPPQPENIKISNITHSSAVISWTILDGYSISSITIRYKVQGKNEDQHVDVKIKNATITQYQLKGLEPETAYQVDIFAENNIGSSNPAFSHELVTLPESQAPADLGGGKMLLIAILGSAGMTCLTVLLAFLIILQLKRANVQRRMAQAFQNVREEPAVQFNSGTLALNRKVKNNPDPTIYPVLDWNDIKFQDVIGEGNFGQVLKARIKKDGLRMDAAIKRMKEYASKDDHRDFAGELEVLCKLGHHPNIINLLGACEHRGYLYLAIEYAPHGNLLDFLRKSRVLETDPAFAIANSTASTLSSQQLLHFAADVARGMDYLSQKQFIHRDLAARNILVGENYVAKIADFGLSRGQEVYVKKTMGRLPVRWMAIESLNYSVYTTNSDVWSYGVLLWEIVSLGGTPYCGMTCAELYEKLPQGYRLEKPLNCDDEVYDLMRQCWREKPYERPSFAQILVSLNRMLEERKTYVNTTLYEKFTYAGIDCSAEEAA", "assay": "NVS_ENZ_hTie2: NovaScreen (NVS) Enzymatic Assay for human Tyrosine Protein Kinase Receptor Tie-2 (Tie2) (AID 2283225)", "in_short": "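Substrate and product were separated by mobility shift and detected by fluorescence after a 1-hour reaction with recombinant Tie2. Chemicals passing a 25 uM single-point screen were titrated to a maximum of 50 uM. Results were normalized to DMSO baseline.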"}, "[15]": {"system": "rat Monoamine Oxidase, MAO-A, Peripheral (MAOAP), gene 29253", "assay": "NVS_ENZ_rMAOAP: NovaScreen (NVS) Enzymatic Assay for rat Monoamine Oxidase, MAO-A, Peripheral (MAOAP) (AID 2283237)", "in_short": "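Scintillation counting tracked MAO-A activity in a cell-free rat liver mitochondrial membrane prep, read 1.17 hours after compound addition. Single-point duplicate testing at 25 uM preceded concentration-response follow-up; activity was fitted relative to DMSO.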"}, "[16]": {"molecular_target": "rat Adenylate Cyclase, Forskolin Stimulated, Adcy5 (gene 64532) (UniProt Q04400)", "assay": "NVS_ENZ_rACFSKBinding: NovaScreen (NVS) Enzymatic Assay for rat Adenylate Cyclase, Forskolin Stimulated (AID 2283232)", "in_short": "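Chemicals were first tested at 25 uM in duplicate, then hits run as concentration series with top concentration 50 uM. Enzyme source was rat forebrain membranes; radiometric filter read-out after 1 h, referenced to DMSO.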"}, "[17]": {"assay": "Tanguay_ZF_120hpf_MUSC: Oregon State University Tanguay Lab 120 Hour Post-fertilization zebrafish Assay for Muscle Malformation (AID 2284401; active means hit-call score of the fitted dose curve at least 0.9, where 1 is the maximum; inactive means score below 0.9)", "in_short": "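Scored as a binary brightfield endpoint at 120 hpf, fitted versus DMSO. Single dechorionated wild-type (Tropical 5D) zebrafish embryos per well, statically exposed at 28C from 6 hpf onward with final DMSO 0.64%.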"}, "[18]": {"system": "rat Monoamine Oxidase, MAO-A, Central (MAOAC), gene 29253", "assay": "NVS_ENZ_rMAOAC: NovaScreen (NVS) Enzymatic Assay for rat Monoamine Oxidase, MAO-A, Central (MAOAC) (AID 2283243);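 further: potency refers to inhibition seen as signal drop below DMSO baseline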", "in_short": "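Enzyme from rat brain, cell-free radiodetection format. Counts taken at 1.5 h; activity fitted against DMSO baseline, loss of signal marking inhibition. Confirmatory concentration series followed the 25 uM duplicate screen.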"}, "[19]": {"molecular_target": "rat Corticotropin Releasing Factor Receptor (CRF), Crhr1 (gene 58959) (UniProt P35353)", "assay": "NVS_GPCR_rCRF: NovaScreen (NVS) G Protein-Coupled Receptor Assay for rat Corticotropin Releasing Factor Receptor (CRF) (AID 2283300)", "in_short": "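Single-concentration (25 uM, duplicate) radioligand binding on rat cortical membrane preparations, counted by scintillation after 2 h. Activity scored as signal loss relative to DMSO negative control.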"}}, "note": "Results filed as inconclusive are left out. The source made the active and inactive calls. How the source made its calls, unless noted: active means hit-call score of the fitted dose curve at least 0.9, where 1 is the maximum; inconclusive means response in the unintended direction; inactive means score below 0.9."}
{"smiles": "Clc1nc(Cl)c(Cl)c(Cl)c1Cl", "values": [{"measurement": "outcome", "setting": "[1]", "result": "inactive"}, {"measurement": "outcome", "setting": "[2]", "result": "inactive"}, {"measurement": "outcome", "setting": "[3]", "result": "inactive"}, {"measurement": "outcome", "setting": "[4]", "result": "inactive"}]}
{"smiles": "CC(C)COC(=O)CCCCC(=O)OCC(C)C", "values": [{"measurement": "outcome", "setting": "[5]", "result": "inactive"}, {"measurement": "outcome", "setting": "[6]", "result": "inactive"}]}
{"smiles": "Cc1[nH]cnc1C[C@H]1CCc2c(C)c3ccccc3n2C1=O", "values": [{"measurement": "outcome", "setting": "[7]", "result": "inactive"}, {"measurement": "outcome", "setting": "[8]", "result": "inactive"}, {"measurement": "AC50", "setting": "[9]", "result": "22.2 µM (active)"}, {"measurement": "outcome", "setting": "[10]", "result": "inactive"}, {"measurement": "AC50", "setting": "[4]", "result": "755 nM (active)"}]}
{"smiles": "Cc1nc(-c2ccccn2)ncc1C(=O)Nn1cc(C)c2cc(F)ccc21", "values": [{"measurement": "outcome", "setting": "[11]", "result": "inactive"}, {"measurement": "outcome", "setting": "[1]", "result": "inactive"}, {"measurement": "outcome", "setting": "[2]", "result": "inactive"}, {"measurement": "outcome", "setting": "[12]", "result": "inactive"}, {"measurement": "outcome", "setting": "[8]", "result": "inactive"}, {"measurement": "outcome", "setting": "PPP2CA (gene 5515)", "result": "inactive"}, {"measurement": "outcome", "setting": "[13]", "result": "inactive"}, {"measurement": "outcome", "setting": "[14]", "result": "inactive"}]}
{"smiles": "NC(=O)NO", "values": [{"measurement": "outcome", "setting": "[7]", "result": "inactive"}]}
{"smiles": "CC[C@H](C)C(=O)O[C@H]1C[C@H](O)C=C2C=C[C@H](C)[C@H](CC[C@@H](O)C[C@@H](O)CC(=O)O)[C@H]21", "values": [{"measurement": "outcome", "setting": "[1]", "result": "inactive"}, {"measurement": "outcome", "setting": "[2]", "result": "inactive"}, {"measurement": "outcome", "setting": "[8]", "result": "inactive"}, {"measurement": "outcome", "setting": "[13]", "result": "inactive"}, {"measurement": "outcome", "setting": "[14]", "result": "inactive"}, {"measurement": "outcome", "setting": "[15]", "result": "inactive"}]}
{"smiles": "OCCC(F)(F)C(F)(F)C(F)(F)C(F)(F)C(F)(F)C(F)(F)F", "values": [{"measurement": "outcome", "setting": "[2]", "result": "inactive"}, {"measurement": "outcome", "setting": "[16]", "result": "inactive"}, {"measurement": "outcome", "setting": "[4]", "result": "inactive"}, {"measurement": "outcome", "setting": "[17]", "result": "inactive"}]}
{"smiles": "O=C(O)c1cccc(C[C@@H]2COc3ccc(OCc4nc5cc(F)ccc5s4)cc3[C@@H]2O)c1", "values": [{"measurement": "outcome", "setting": "[2]", "result": "inactive"}, {"measurement": "outcome", "setting": "[12]", "result": "inactive"}, {"measurement": "AC50", "setting": "[18]", "result": "21 µM (active)"}, {"measurement": "outcome", "setting": "[19]", "result": "inactive"}, {"measurement": "outcome", "setting": "[4]", "result": "inactive"}]}
{"smiles": "Nc1ccc(S(=O)(=O)c2ccc(N)cc2)cc1", "values": [{"measurement": "outcome", "setting": "[2]", "result": "inactive"}]}
{"smiles": "CO[C@H]1/C=C/O[C@@]2(C)Oc3c(C)c(O)c4c(O)c(c(/C=N/N5CCN(C)CC5)c(O)c4c3C2=O)NC(=O)/C(C)=C\\C=C\\[C@H](C)[C@H](O)[C@@H](C)[C@@H](O)[C@@H](C)[C@H](OC(C)=O)[C@@H]1C", "values": [{"measurement": "outcome", "setting": "[5]", "result": "inactive"}, {"measurement": "outcome", "setting": "[4]", "result": "inactive"}]}
{"smiles": "Cc1ccc(Cl)cc1", "values": [{"measurement": "outcome", "setting": "[1]", "result": "inactive"}]}
{"smiles": "O=S1(=O)CCCO1", "values": [{"measurement": "outcome", "setting": "[11]", "result": "inactive"}]}
{"smiles": "COC(=O)CCCCC(=O)OC", "values": [{"measurement": "outcome", "setting": "[2]", "result": "inactive"}, {"measurement": "outcome", "setting": "[3]", "result": "inactive"}, {"measurement": "outcome", "setting": "[6]", "result": "inactive"}]}
{"smiles": "Cc1cc(C)c(O)c(C)c1", "values": [{"measurement": "outcome", "setting": "[2]", "result": "inactive"}, {"measurement": "outcome", "setting": "[18]", "result": "inactive"}, {"measurement": "outcome", "setting": "[19]", "result": "inactive"}]}
